# NS1 inh: inhibitors of influenza NS1 protein function; Potency, µM (top dose mostly 46.1 µM), for inactives: at the highest dose activity, positive = more growth; 270,000 compounds, 0.4% hits; AID 2326; note: potency is the fitted concentration of half-maximal effect; actives are rising curves; nearly all actives have a fitted effect of over 50% in size
#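 Compounds were scored for reversing the slow growth caused by influenza A NS1 in S. cerevisiae, measured by optical density at 600 nm. Assay medium contained 2% galactose at pH 6.0; NS1-free yeast of the same strain were the positive control.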
# CHX counter: counter-screen for Shiga toxin inhibitors: cycloheximide protein synthesis inhibition; max response, %; cell reporter, cycloheximide protein synthesis inhibition counterscreen; AID 2314; 300,000 compounds, 12% hits; in the data active = max response mostly above about 13%, no sharp cut-off; inactive = mostly below about 14%; note: read at 38.3 µM for the half of the compounds with a filed dose; 0% is about no effect
# SARS PLP yeast: inhibitors of SARS-CoV papain-like protease in yeast | S. cerevisiae expressing SARS-CoV PLpro, growth rescue | Potency, µM (titrated, usually from 32.9 µM), without a hit: top-dose activity, positive = growth rescue, most hits filed as activators | 330,000 compounds, 0.19% hits | AID 485353; note: potency is the fitted concentration of half-maximal effect; 0% is about no effect; nearly all actives have a fitted effect of over 55% in size
# Tb PYK inh: blocks Trypanosoma brucei pyruvate kinase; 410,000 compounds, 0.12% hits; TbPYK enzyme, Kinase-Glo Plus ATP luminescence, 45 min; Potency, µM (highest dose often 76.8 µM), for inactives: top-dose activity, negative = inhibition, usual class: inhibitors; Q57TT1; active = well fitted curve in the direction sought with a large enough effect; inconclusive = small, poorly fitted or top-dose-only effect, or another doubt; inactive = no such curve, though single readings can be large; an effect the other way counts as inactive or inconclusive; note: potency is the fitted concentration of half-maximal effect; % is set by controls: 0 for no effect and ±100 for the full control effect; nearly all actives have a fitted effect of over 50% in size
#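 Glycolytic pyruvate kinase of T. brucei was incubated with substrate, test compound and 130 uM ADP for 45 minutes at room temperature. Luminescent Kinase-Glo Plus signal was measured after 10 minutes.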
# LmPK inh: LmPK (Leishmania mexicana) enzyme inhibition; Potency, µM (series often up to 57.5 µM), for inactives: top-dose activity change, negative = inhibition, hits mostly inhibitors; purified LmPK, Kinase-Glo ATP luminescence, 1 h; 290,000 compounds, 0.37% hits; Q27686; active = well fitted curve in the direction sought with a large enough effect; inconclusive = small, poorly fitted or top-dose-only effect, or another doubt; inactive = no such curve, though single readings can be large; an effect the other way counts as inactive or inconclusive; note: potency is the fitted concentration of half-maximal effect; % is set by controls: 0 for no effect and ±100 for the full control effect
# Target sequence (Q27686 whole entry, looked up): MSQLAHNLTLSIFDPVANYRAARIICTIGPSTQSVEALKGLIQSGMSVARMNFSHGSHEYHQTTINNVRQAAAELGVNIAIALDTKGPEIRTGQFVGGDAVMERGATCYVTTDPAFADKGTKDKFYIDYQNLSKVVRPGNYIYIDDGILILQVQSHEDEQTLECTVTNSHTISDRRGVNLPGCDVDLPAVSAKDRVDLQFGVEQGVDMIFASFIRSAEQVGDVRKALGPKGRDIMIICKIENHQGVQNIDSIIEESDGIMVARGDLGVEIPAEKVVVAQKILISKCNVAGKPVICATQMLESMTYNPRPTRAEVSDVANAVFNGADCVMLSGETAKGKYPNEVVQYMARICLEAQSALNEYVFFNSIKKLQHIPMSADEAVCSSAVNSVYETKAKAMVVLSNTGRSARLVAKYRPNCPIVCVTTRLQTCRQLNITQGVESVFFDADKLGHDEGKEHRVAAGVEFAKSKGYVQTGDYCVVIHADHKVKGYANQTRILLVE
#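 0.1 nM LmPK, 0.5 mM PEP, 0.1 mM ADP; 50 mM imidazole pH 7.2, 7 mM MgCl2, 50 mM KCl; 1 h RT. Kinase-Glo luminescence readout, normalized to no-enzyme (full inhibition) and uninhibited wells.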
# Shiga inhibitor: Shiga toxin inhibition. 290,000 compounds, 9.2% hits. inhibition, % at 38.7 µM. Vero cells, Shiga toxin protein synthesis inhibition reporter. AID 2315; in the data active = inhibition mostly above about 28%, no sharp cut-off; inactive = mostly below about 43%; note: 0% is about no effect
# * hit, by the source's call; i = inactive; ? = inconclusive; nt = not tested or not shown; + = active, no number; [ ] = remark or other dose. Only a selection was taken, and hits are over-represented in it overall. Unless noted, calls come from the whole dose curve.
SMILES,NS1 inh,CHX counter,SARS PLP yeast,Tb PYK inh,LmPK inh,Shiga inhibitor
Cc1ccc(C(=O)NC(=S)NCC2CCCO2)cc1Br (centres undefined),-5%,52*,3%,-17%,-4%,78*
COc1ccccc1C(=O)Nc1ccc2nc(N3CCC(C)CC3)cc(C)c2c1,nt,nt,nt,-2%,nt,nt
COc1ccc(C(C)=O)cc1CSc1ccccn1,-7%,1,0%,-3%,0%,15
Fc1ccc(-c2noc(C3CCN(Cc4cccnc4)CC3)n2)cc1,-2%,19*,7%,1%,-2%,28*
CC(=O)Nc1cccc(NC(=O)c2ccc(S(=O)(=O)NCc3ccco3)cc2)c1,nt,nt,nt,3%,nt,nt
O=C(CN1CCN(c2ccccc2F)CC1)NC(=O)NCc1ccccc1,nt,-2,0%,3%,0%,15
O=C(c1cc(COc2ccc(F)c(F)c2)on1)N1CCSCC1,-14%,47*,-2%,-4%,-4%,62*
CCOC(=O)c1sc(NC(=O)c2ccc(Br)o2)cc1C,-26%,47*,0%,2%,-14%,124*
COc1cccc(N2CC(NC(=O)COc3ccccc3F)CC2=O)c1 (centres undefined),nt,nt,nt,-5%,nt,nt
CC(Cl)C(=O)c1ccc2c(c1)CCN2C(=O)C1CC1 (centres undefined),nt,21*,-3%,4%,8%,44
Cc1ccc2oc(-c3cccc(NC(=O)c4ccc(Br)o4)c3)nc2c1,-3%,26*,9%,-3%,-8%,38
O=C(NCc1ccc(Cl)cc1)C(=O)Nc1nccs1,nt,1,-1%,-4%,4%,-15
Cc1c(C(=O)O)sc(S(=O)(=O)N2CCN(C(=O)CC(C)c3ccccc3)CC2)c1C(=O)O (centres undefined),nt,nt,nt,-5%,nt,nt
CCOC(=O)C(/C=C(\C#N)C(=O)OCC)=C(/N)N1CCN(c2ccccc2)CC1,4%,-2,4%,4%,-4%,-18
CN(C(=O)CSc1nc2ccc(NC(=O)c3cccc(F)c3)cc2s1)c1ccccc1,nt,nt,nt,0%,nt,nt
CCc1sc(C(=O)Nc2cccc(C(C)=O)c2)cc1C,-9%,28*,-66%,-1%,-4%,16
COc1ccc(-c2ccccc2[C@H]2[C@@H]3C=CC[C@@H](C)[C@@H]3C(=O)N2Cc2ccccc2)cc1,nt,28,-60%,-4%,nt,i
CCC(=O)Nc1ccc(NC(=O)c2ccccc2Cl)nc1,-14%,21*,-3%,5%,-2%,26
COc1cccc(/C=N/N2C(=O)CSC2=S)c1O,26%,32*,7%,?,-13%,45*
O=C(CN1CCN(c2ccccc2F)CC1)c1ccc2cc[nH]c2c1,-1%,-2,2%,-8%,8%,1
CCOC(=O)C1(CCc2ccccc2)CCN(C2Cc3ccccc3C2)CC1,2%,27*,-1%,-7%,0%,76*
COC(=O)C[C@@H]1C[C@@H]2c3cc(NS(=O)(=O)c4ccc(F)cc4)ccc3O[C@@H]2[C@H](CO)O1,nt,nt,nt,3%,nt,nt
COc1cccc(NC(=O)CNS(=O)(=O)c2ccc(Cl)cc2)c1,-6%,-1,20%,-3%,4%,3
O=S(=O)(Nc1ccc(N2CCCCC2)cc1)c1ccc(F)cc1F,-4%,16*,-1%,-7%,0%,21
CCOC(=O)c1ccc(NC(=O)c2c(NC(=O)CCC(=O)O)sc3c2CCCCC3)cc1,7%,17*,0%,0%,-1%,23
SMILES,NS1 inh,CHX counter,SARS PLP yeast,Tb PYK inh,LmPK inh,Shiga inhibitor
Cc1occc1C(=O)N/N=C/c1cccc2ccccc12,-31%,44*,-7%,-7%,-2%,87*
Cc1cc(F)ccc1NC(=O)Cn1cc(S(=O)(=O)NC(C)C)c(S(=O)(=O)NC(C)C)c1,nt,nt,nt,9%,nt,nt
CC(=O)Nc1cccc(NC(=O)CSc2nnc3ccc(-c4cccnc4)nn23)c1,nt,nt,5%,2%,nt,nt
CCOCC(=O)Nc1cccc(OC)c1,4%,16*,-26%,-15%,-2%,37
Cn1cccc1C(=O)C(=O)Nc1ccc(F)c(F)c1,nt,45*,2%,9%,-9%,82*
COc1ccc(NC(=O)O/N=C/c2ccncc2)cc1,nt,15,1%,-1%,-1%,43*
c1cncc(CNc2cccc(-c3nc4ccccc4[nH]3)c2)c1,4%,54*,-5%,2%,-11%,+
COC(=O)c1ccc(NC(=O)CSc2nc3ncccc3[nH]2)cc1,-1%,12*,0%,-2%,-3%,22
Cc1cccc(C)c1OCC(=O)Nc1cccc(C(=O)O)c1,5%,41*,1%,2%,3%,92*
O=C(c1cc(-c2ccc(Cl)c(Cl)c2)on1)N1CCCCCC1,9%,20*,2%,2%,0%,36*
Cc1cc(NC(=O)c2ccc(NC(=O)C3CC3)cc2)no1,-1%,30*,-1%,-11%,2%,61*
Cc1ccc(NC(=O)NC(=S)NC(=O)c2ccccc2)cc1,-4%,48*,-5%,-4%,8%,88*
Cc1cccn2c(=O)c(C(=O)NCCc3ccccc3)c(O)nc12,nt,nt,nt,-2%,nt,nt
C/C(=N\NC(=O)c1c[nH]c2ccccc12)c1ccccn1,nt,32*,-2%,0%,-10%,147*
O=C(Nc1nccs1)c1cc2c(s1)-c1ccccc1OC2,-58%,21*,-3%,0%,8%,71*
CCOc1ccc(C(=O)Nc2cc(-c3nc4ccccc4[nH]3)ccc2Cl)cc1[N+](=O)[O-],-36%,27*,-56%,6%,2%,-4
O=[N+]([O-])c1ccc(Oc2ccc(Oc3ccc(C(F)(F)F)cn3)cc2)nc1,-1%,-3,-2%,3%,4%,-7
Cc1cc(NC(=O)COC(=O)CNC(=O)c2cccs2)c([N+](=O)[O-])cc1C,nt,nt,-6%,-1%,nt,nt
CC(C(=O)Nc1cccc([N+](=O)[O-])c1)[n+]1ccccc1 (centres undefined),6%,0,-2%,0%,9%,12
C/C(=N\NC(=O)c1nc2ccccn2c1C)c1ccco1,2%,27*,-8%,1%,-2%,62*
Cc1nc2c(-c3ccc(F)cc3)c(C)nn2c(C)c1CCC(=O)NCc1ccc(Cl)cc1,nt,nt,nt,-7%,nt,nt
CCCC(=O)Nc1nc2c(s1)COc1ccccc1-2,-20%,24*,-16%,4%,-6%,31*
O=[N+]([O-])c1cc(S(=O)(=O)NCCN2CCOCC2)ccc1Sc1nnnn1-c1ccccc1,5%,16*,17%,-2%,8%,10
COc1cccc(N2CC(NC(=O)Cc3cccs3)CC2=O)c1 (centres undefined),nt,nt,nt,2%,nt,nt

# Source: PubChem (National Center for Advancing Translational Sciences (NCATS))
